LmPK inhibitor = inhibitors of Leishmania mexicana pyruvate kinase; 290,000 compounds, 0.37% hits; Q27686; Potency, µM (highest dose often 57.5 µM), for inactives: top-dose activity change, negative = inhibition, usual class: inhibitors; purified LmPK, Kinase-Glo ATP luminescence, 1 h
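ATP generated from ADP (0.1 mM) and PEP (0.5 mM) by 0.1 nM LmPK over 1 h at room temperature (pH 7.2 imidazole buffer) was detected by coupled luciferase luminescence. Values were normalized to uninhibited and no-enzyme wells.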
AmpC detergent = AmpC beta-lactamase inhibition with detergent present; AID 485294; Potency, µM (doses to about 114 µM), for the others: at the top dose activity change, negative = inhibition, hits mostly inhibitors; 370,000 compounds, 0.041% hits; AmpC hydrolysis of nitrocefin, absorbance 480 nm, 0.01% Triton; P00811;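 further: 0% = no-compound wells and -100% = no-enzyme wells; nearly all actives have a fitted effect of over 25% in size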
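20 mM phosphate pH 7.0 + 0.01% (detergent screen) or 0.0001% Triton X-100; 5.3 nM AmpC reagent; cpd preinc 15 min RT; nitrocefin (800 uM stock) to start; A480 q20 s × 4 min; Activity was normalised to no-enzyme and no-compound control wells.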
Giardia FBPA inh-1 = inhibitors of Giardia lamblia fructose-1,6-bisphosphate aldolase; A8B2U2; purified Giardia FBPA; Potency, µM (doses to about 59.6 µM), for inactives: at the highest dose activity, negative = inhibition, most hits filed as inhibitors; 290,000 compounds, 0.71% hits; AID 2451; further: nearly all actives have a fitted effect of over 55% in size
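Giardia FBPA (40 nM reagent) was preincubated 10 min at RT with compound (up to 57.5 uM final), then substrate plus GAPDH/TPI/NAD/arsenate coupling system with diaphorase/resazurin was added; resorufin fluorescence (525/598 nm) was read after 20 min.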
AMA1 RON2 block = disrupts binding of P. falciparum AMA1 to RON2; AlphaScreen AMA1-biotinylated RON2 peptide binding; Potency, µM (titrated, usually from 58.2 µM), for the others: at the top dose activity change, negative = inhibition, most hits filed as inhibitors; 360,000 compounds, 0.2% hits; AID 720542;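 further: 0% = vehicle wells and -100% = peptide control; nearly all actives have a fitted effect of over 45% in size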
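AMA1 (3D7) with his tag at 25 nM final met compounds first, then biotinylated RON2 peptide at 25 nM; detection used donor plus acceptor beads, 10 µg/mL apiece, read by AlphaScreen after 30 min at room temperature.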
AmpC no deterg = AmpC beta-lactamase inhibition without detergent; P00811; AmpC nitrocefin hydrolysis, absorbance 480 nm, 0.0001% Triton; Potency, µM (doses to about 57.1 µM), without a hit: top-dose activity change, negative = inhibition, most hits filed as inhibitors; 330,000 compounds, 0.52% hits; AID 485341;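 further: plate controls were no compound for no effect and no enzyme for full effect; nearly all actives have a fitted effect of over 20% in size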
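20 mM phosphate pH 7.0 + 0.01% (detergent screen) or 0.0001% Triton X-100; 5.3 nM AmpC reagent; cpd preinc 15 min RT; nitrocefin (800 uM stock) to start; A480 q20 s × 4 min; Activity was normalised to no-enzyme and no-compound control wells.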
Giardia growth = blocks growth of Giardia lamblia trophozoites; shares compounds with Giardia FBPA inh-1; Giardia lamblia trophozoite growth inhibition; Potency, µM (top dose mostly 57.5 µM), inactives show at the highest dose activity change, negative = inhibition, hits mostly inhibitors; 1,500 compounds, 5% hits;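 further: trophozoites exposed to compound for 48 h at 37 °C; nearly all actives have a fitted effect of over 70% in size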
Mammal cell tox = mammalian cytotoxicity of Giardia aldolase inhibitor hits; Potency, µM (titrated, usually from 57.5 µM), for inactives: at the highest dose viability change, negative = toxicity, usual class: inhibitors; mammalian cell viability counter-screen, qHTS; shares compounds with Giardia FBPA inh-1; 1,500 compounds, 4% hits; AID 2786;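 further: Chinese hamster ovary cells used as mammalian cytotoxicity surrogate; viability measured as cellular ATP by luminescence; compound exposure lasted 48 h before reading; nearly all actives have a fitted effect of over 60% in size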
Giardia FBPA inh-2 = confirmation of Giardia fructose-bisphosphate aldolase inhibitors. 1,500 compounds, 5% hits. shares compounds with Giardia FBPA inh-1. purified Giardia aldolase enzyme activity, qHTS. Potency, µM (series often up to 57.5 µM), for the others: at the top dose activity change, negative = inhibition, hits mostly inhibitors; further: nearly all actives have a fitted effect of over 45% in size
Rabbit aldolase = rabbit FBP aldolase inhibition by Giardia aldolase hits; Rabbit muscle FBPA enzyme inhibition, selectivity counter-screen; AID 2794; shares compounds with Giardia FBPA inh-1; 1,500 compounds, 4% hits; Potency, µM (doses to about 57.5 µM), for inactives: at the top dose activity, negative = inhibition, most hits filed as inhibitors; further: nearly all actives have a fitted effect of over 60% in size
Target sequence (P00883 whole entry, looked up): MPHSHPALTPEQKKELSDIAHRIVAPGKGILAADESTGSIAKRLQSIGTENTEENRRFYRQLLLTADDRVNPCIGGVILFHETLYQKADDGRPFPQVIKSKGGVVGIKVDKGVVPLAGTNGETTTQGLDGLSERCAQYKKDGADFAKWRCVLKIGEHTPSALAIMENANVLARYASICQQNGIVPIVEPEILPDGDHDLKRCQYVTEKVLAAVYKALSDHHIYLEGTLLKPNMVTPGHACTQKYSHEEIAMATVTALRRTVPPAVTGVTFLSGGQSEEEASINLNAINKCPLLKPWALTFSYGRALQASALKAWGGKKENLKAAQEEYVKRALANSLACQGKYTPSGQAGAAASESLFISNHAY
GAPDH counter = counter-screen for Giardia aldolase inhibitors: GAPDH coupling enzyme; Potency, µM (highest dose often 57.5 µM), for inactives: top-dose activity change, negative = inhibition, most hits filed as inhibitors; GAPDH coupling enzyme counterscreen, biochemical, qHTS; shares compounds with Giardia FBPA inh-1; 1,500 compounds, 6% hits; further: nearly all actives have a fitted effect of over 55% in size
* marks the source's active call; other numbers are inactive results; ? = inconclusive; / = not tested or not shown; [ ] = dose if it differs, or a comment. Rows were chosen to be rich in hits. Some 1.3% of all compounds tested hit in one or more screens of this group. The call rests on the fitted dose curve; in most records, active means well fitted curve in the direction sought with a large enough effect; inconclusive means small, poorly fitted or top-dose-only effect, or another doubt; inactive means no such curve, though single readings can be large; an effect the other way counts as inactive or inconclusive. Unless noted, on the % scale 0 is the no-effect control and ±100 the full control effect; potency means the concentration at half of the fitted maximal effect.

SMILES	LmPK inhibitor	AmpC detergent	Giardia FBPA inh-1	AMA1 RON2 block	AmpC no deterg	Giardia growth	Mammal cell tox	Giardia FBPA inh-2	Rabbit aldolase	GAPDH counter
COc1ccc(N=Cc2cc(Cc3ccccc3Cl)cc([N+](=O)[O-])c2O)cc1OC	1%	5%	0.56µM*	14%	-29%	2%[10.4 µM]	11%	?	-21%	-26%
Cc1ccc(C(=O)CSc2ncn[nH]2)cc1	2%	?	28µM*	-12%	-27%	6%[10.4 µM]	-7%	-1%	2%	0%
Cc1ccccc1/C=N/Nc1nc2ccccc2[nH]1	2%	1%	-14%	71%	-28%	/	/	/	/	/
O=C(CCN1CCc2ccccc2C1)Nc1cccc(F)c1	-1%	?	?	-10%	-15%	/	/	/	/	/
CCN(CC)S(=O)(=O)c1ccc(C)c(NC(=O)CNCCN(C(C)C)C(C)C)c1	3%	-2%	14µM*	-13%	0%	24%	13%	7%	3%	12%
O=C(NCCN1CCOCC1)C1(C(F)(F)F)C/C(=C/CCO)CCCO1 (configuration not stated)	/	/	-1%	/	/	/	/	/	/	/
Cc1ccc(NC(=O)CN2CCC(NC(=O)c3ccccc3F)CC2)cc1C	2%	?	18µM*	16%	28%	?	-2%	0%	1%	7%
CC1(C)O[C@H]2[C@@H](O1)[C@@H](C(=O)Nc1ccccc1O)O[C@@H]1OC(C)(C)O[C@@H]12	/	16%	/	/	/	/	/	/	/	/
c1ccc(-c2ccccn2)nc1	1%	-12%	?	79%	-36%	/	/	/	/	/
COc1ccc(NCC(O)COc2ccc(C(C)(C)C)cc2)cc1 (configuration not stated)	4%	-6%	-6%	?	29%	/	/	/	/	/
Cc1cc(C)nc(N/N=C/c2ccccc2OCC(=O)O)n1	0%	1%	5µM*	52%	-20%	10%[38.3 µM]	-3%	-1%	-2%	-14%
Cn1c(=O)c2c(SCc3cccnc3)nc(CC(C)(C)C)nc2n(C)c1=O	2%	?	5%	7%	-1%	/	/	/	/	/
CCCNC(=O)c1cc(C2CCCCN2C(=O)c2cc(C(C)(C)C)nn2C)on1 (configuration not stated)	/	/	/	-4%	/	/	/	/	/	/
O=S1(=O)N=C(N/N=C/c2cccs2)c2ccccc21	-2%	?	2µM*	27%	-19%	-3%[38.3 µM]	-5%	1%	12%	4%
O=C1CCC2(CCCCC2)N1	/	/	/	13%	/	/	/	/	/	/
O=C(CCN1CCc2ccccc2C1)Nc1ccccc1	2%	6%	16µM*	-15%	2%	26%	13%	-1%	-3%	7%
Clc1cccc(CN2CCN(Cc3ccco3)CC2)c1	-3%	0%	14µM*	?	5%	-17%	-9%	-1%	-3%	2%
Nc1nc(N)c2cc(S(=O)(=O)c3cccc(C(F)(F)F)c3)ccc2n1	/	/	/	4%	/	/	/	/	/	/
COC(=O)c1c(-c2ccc(OC)c(OC)c2)csc1N	4%	9%	18µM*	32%	78%	-30%	-13%	?	-13%	-12%

Bioassay records: PubChem BioAssay, National Center for Advancing Translational Sciences (NCATS)
